Data taken from PubChem BioAssay (NCATS).
Inconclusive results are not listed. Activity calls are given as the source filed them. Calls follow the shape of the dose curve; as a rule, active = well fitted curve in the direction sought with a large enough effect; inconclusive = small, poorly fitted or top-dose-only effect, or another doubt; inactive = no such curve, though single readings can be large; an effect the other way counts as inactive or inconclusive.

How the values were obtained:
[1] = tested on: MCC-13; experiment: qHTS assay to identify novel small-molecules to repurpose for Merkel cell carcinoma treatment (AID 1296009); conditions: MCC and control cell lines, CellTiter-Glo viability, 72 h; series mostly up to 46 µM; also: nearly all actives have a fitted effect of over 60% in size
Summary of the method: (§1)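 72 hr, 37 degree celsius; NPC 8-pt / MIPE 11-pt dose response; compound pinned in DMSO; CellTiter-Glo, 10 min RT, luminescence; normalized to no-cell and DMSO controls.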

[2] = tested on: MCC-26; experiment: as above; conditions: MCC and control cell lines, CellTiter-Glo viability, 72 h; series mostly up to 46 µM
Summary of the method: as §1

[3] = tested on: MKL-1; experiment: as above; conditions: MCC and control cell lines, CellTiter-Glo viability, 72 h; series mostly up to 46 µM
Summary of the method: as §1

[4] = tested on: MKL-2; experiment: as above; conditions: MCC and control cell lines, CellTiter-Glo viability, 72 h; series mostly up to 46 µM
Summary of the method: as §1

[5] = tested on: NIH3T3; experiment: as above; conditions: MCC and control cell lines, CellTiter-Glo viability, 72 h; at 44.8 µM (top of the series) unless noted
Summary of the method: as §1

[6] = tested on: UISO; experiment: as above; conditions: MCC and control cell lines, CellTiter-Glo viability, 72 h; series mostly up to 46 µM
Summary of the method: as §1

[7] = tested on: WaGa; experiment: as above; conditions: MCC and control cell lines, CellTiter-Glo viability, 72 h; series mostly up to 46 µM
Summary of the method: as §1

[8] = tested on: C33A; experiment: Primary qHTS to identify gynecologic anti-cancer compounds using libraries of approved drugs and bioactive compounds (AID 1345084); conditions: Gynecologic cancer cell panel viability, ATPlite luminescence, 48 h; series mostly up to 57.5 µM; also: nearly all actives have a fitted effect of over 55% in size
Summary of the method: (§2)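 Luminescence from the ATPlite ATP-monitoring reagent indicates viable cell number; lower signal means cytotoxicity. Cells received compound 16 h after seeding and were exposed for 48 h across five concentrations.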

[9] = tested on: CAOV3; experiment: as above; conditions: Gynecologic cancer cell panel viability, ATPlite luminescence, 48 h; series mostly up to 57.5 µM
Summary of the method: as §2

[10] = tested on: CASKI; experiment: as above; conditions: Gynecologic cancer cell panel viability, ATPlite luminescence, 48 h; series mostly up to 57.5 µM
Summary of the method: as §2

[11] = tested on: Es-2; experiment: as above; conditions: Gynecologic cancer cell panel viability, ATPlite luminescence, 48 h; series mostly up to 57.5 µM
Summary of the method: as §2

[12] = tested on: HeLa; experiment: as above; conditions: Gynecologic cancer cell panel viability, ATPlite luminescence, 48 h; series mostly up to 57.5 µM
Summary of the method: as §2

[13] = tested on: Hek293T; experiment: as above; conditions: Gynecologic cancer cell panel viability, ATPlite luminescence, 48 h, control line for the selectivity index; series mostly up to 57.5 µM
Summary of the method: as §2

[14] = tested on: JEG-3; experiment: as above; conditions: Gynecologic cancer cell panel viability, ATPlite luminescence, 48 h; series mostly up to 57.5 µM
Summary of the method: as §2

[15] = tested on: OV90; experiment: as above; conditions: Gynecologic cancer cell panel viability, ATPlite luminescence, 48 h; series mostly up to 57.5 µM
Summary of the method: as §2

[16] = tested on: PA-1; experiment: as above; conditions: Gynecologic cancer cell panel viability, ATPlite luminescence, 48 h; series mostly up to 57.5 µM
Summary of the method: as §2

[17] = tested on: SKOV3; experiment: as above; conditions: Gynecologic cancer cell panel viability, ATPlite luminescence, 48 h; series mostly up to 57.5 µM
Summary of the method: as §2

[18] = tested on: Tov-21-G; experiment: as above; conditions: Gynecologic cancer cell panel viability, ATPlite luminescence, 48 h; series mostly up to 57.5 µM
Summary of the method: as §2

[19] = tested on: Tov112D; experiment: as above; conditions: Gynecologic cancer cell panel viability, ATPlite luminescence, 48 h; series mostly up to 57.5 µM
Summary of the method: as §2

[20] = tested on: HEK293T; experiment: qHTS assay to identify novel small-molecules to repurpose for Merkel cell carcinoma treatment (AID 1296009); conditions: MCC and control cell lines, CellTiter-Glo viability, 72 h; at 44.8 µM (top of the series) unless noted; also: nearly all actives have a fitted effect of over 60% in size
Summary of the method: as §1
% is scaled to controls: 0 for no effect and ±100 for the full control effect.

CCOC(N)=O
inactive: outcome [1] | outcome [2] | outcome [3] | outcome [4] | outcome [5] | outcome [6] | outcome [7] | outcome [8] | outcome [9] | outcome [10] | outcome [11] | outcome [12] | outcome [13] | outcome [14] | Potency [15] | outcome [16] | outcome [17] | outcome [18] | outcome [19]

CCN(CC)C(=O)c1cccc(C)c1
inactive: outcome [1] | outcome [2] | outcome [3] | outcome [4] | outcome [5] | outcome [6] | outcome [7] | outcome [8] | outcome [9] | outcome [10] | outcome [11] | outcome [12] | outcome [13] | outcome [14] | Potency [15] | outcome [16] | outcome [17] | outcome [18] | outcome [19]

NC(N)=NS(=O)(=O)c1ccc(N)cc1
inactive: outcome [1] | outcome [2] | outcome [3] | outcome [4] | outcome [5] | outcome [6] | outcome [7] | outcome [8] | outcome [9] | outcome [10] | outcome [11] | outcome [12] | outcome [13] | outcome [14] | Potency [15] | outcome [16] | outcome [17] | outcome [18] | outcome [19]

COc1ccc(NS(=O)(=O)c2ccc(N)cc2)nn1
inactive: outcome [20] | outcome [1] | outcome [3] | outcome [4] | outcome [6] | outcome [7] | outcome [8] | outcome [9] | outcome [10] | outcome [11] | outcome [12] | outcome [13] | outcome [14] | outcome [16] | outcome [17] | outcome [18] | outcome [19]

COc1cc(O)cc(O)c1
inactive: outcome [20] | outcome [1] | outcome [3] | outcome [4] | outcome [6] | outcome [7] | outcome [8] | outcome [9] | outcome [10] | outcome [11] | outcome [12] | outcome [13] | outcome [14] | Potency [15] | outcome [16] | outcome [17] | outcome [18] | outcome [19]

N[C@@H](Cc1ccc(O)cc1)C(=O)O
inactive: activity change, negative = cytotoxicity [1] 12.1% [at 9.22 µM] | activity change, negative = cytotoxicity [2] 4.77% [at 9.22 µM] | activity change, negative = cytotoxicity [3] 3.97% [at 9.22 µM] | activity change, negative = cytotoxicity [4] -20.6% [at 9.22 µM] | outcome [5] inactive [at 9.27 µM] | activity change, negative = cytotoxicity [6] 19.3% [at 9.22 µM] | activity change, negative = cytotoxicity [7] -2.96% [at 9.22 µM] | activity change, negative = cytotoxicity [8] 3.53% [at 11.6 µM] | activity change, negative = cytotoxicity [9] -13.2% [at 11.6 µM] | activity change, negative = cytotoxicity [10] 0.958% [at 11.6 µM] | activity change, negative = cytotoxicity [11] -4.06% [at 11.6 µM] | activity change, negative = cytotoxicity [12] 11.2% [at 11.6 µM] | activity change, negative = cytotoxicity [13] 11.5% [at 11.6 µM] | activity change, negative = cytotoxicity [14] 4.09% [at 11.6 µM] | activity change, negative = cytotoxicity [15] 9.24% [at 11.6 µM] | activity change, negative = cytotoxicity [16] 1.05% [at 11.6 µM] | activity change, negative = cytotoxicity [17] -0.073% [at 11.6 µM] | activity change, negative = cytotoxicity [18] 5.15% [at 11.6 µM] | activity change, negative = cytotoxicity [19] 8.21% [at 11.6 µM]

CC(=O)N[C@H]1[C@H]([C@H](O)[C@H](O)CO)OC(C(=O)O)=C[C@@H]1N=C(N)N
inactive: outcome [1] | outcome [2] | outcome [3] | outcome [4] | outcome [5] | outcome [6] | outcome [7] | outcome [8] | outcome [9] | outcome [10] | outcome [11] | outcome [12] | outcome [13] | outcome [14] | Potency [15] | outcome [16] | outcome [17] | outcome [18] | outcome [19]

COC(=O)c1cccnc1
inactive: outcome [20] | outcome [1] | outcome [3] | outcome [4] | outcome [6] | outcome [7] | outcome [8] | outcome [10] | outcome [11] | outcome [12] | outcome [13] | outcome [14] | Potency [15] | outcome [16] | outcome [18] | outcome [19]

O=c1[nH]c2cc(C(F)(F)F)c(N3CCOCC3)cc2n(CP(=O)(O)O)c1=O
inactive: outcome [1] | outcome [2] | outcome [3] | outcome [4] | outcome [5] | outcome [6] | outcome [7] | outcome [8] | outcome [9] | outcome [10] | outcome [11] | outcome [12] | outcome [13] | outcome [14] | Potency [15] | outcome [16] | outcome [17] | outcome [18] | outcome [19]

Nc1ncnc2c1ncn2[C@@H]1O[C@H](COP(=O)(O)O)[C@@H](O)[C@H]1O
inactive: outcome [20] | outcome [1] | outcome [3] | outcome [4] | outcome [6] | outcome [7] | outcome [8] | outcome [10] | outcome [11] | outcome [12] | outcome [13] | outcome [14] | Potency [15] | outcome [16] | outcome [18] | outcome [19]

CC(=O)N(CC(O)CN(C(C)=O)c1c(I)c(C(=O)NCC(O)CO)c(I)c(C(=O)NCC(O)CO)c1I)c1c(I)c(C(=O)NCC(O)CO)c(I)c(C(=O)NCC(O)CO)c1I (stereo not given)
inactive: outcome [1] | outcome [2] | outcome [3] | outcome [4] | outcome [5] | outcome [6] | outcome [7] | outcome [8] | outcome [9] | outcome [10] | outcome [11] | outcome [12] | outcome [13] | outcome [14] | Potency [15] | outcome [16] | outcome [17] | outcome [18] | outcome [19]

O=C(OOC(=O)c1ccccc1)c1ccccc1
inactive: outcome [1] | outcome [2] | outcome [3] | outcome [4] | outcome [5] | outcome [6] | outcome [7] | outcome [8] | outcome [9] | outcome [10] | outcome [11] | outcome [12] | outcome [13] | outcome [14] | Potency [15] | outcome [16] | outcome [17] | outcome [18] | outcome [19]

CC(C(=O)O)c1ccc2c(c1)Cc1cccnc1O2 (stereo not given)
inactive: outcome [20] | outcome [1] | outcome [3] | outcome [4] | outcome [6] | outcome [7] | outcome [8] | outcome [9] | outcome [10] | outcome [11] | outcome [12] | outcome [13] | outcome [14] | Potency [15] | outcome [16] | outcome [17] | outcome [18] | outcome [19]

O=C(O)c1ccccc1C(=O)Nc1ccc(S(=O)(=O)Nc2nccs2)cc1
inactive: outcome [20] | outcome [1] | outcome [3] | outcome [4] | outcome [6] | outcome [7] | outcome [8] | outcome [9] | outcome [10] | outcome [11] | outcome [12] | outcome [13] | outcome [14] | Potency [15] | outcome [16] | outcome [17] | outcome [18] | outcome [19]
